Screening data (PubChem)
FLuc inh – Photinus pyralis luciferase inhibition; P08659; purified P. pyralis luciferase, luminescence, biochemical; Potency, µM (top dose mostly 115 µM), usual class: inhibitors; 76,000 tested, 2.5% active; AID 1347043; also: % is scaled to controls: 0 for no effect and ±100 for the full control effect; nearly all actives have a fitted effect of over 65% in size
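Purified P. pyralis luciferase (10nM final) in 50mM Tris acetate pH 7.5, 10mM Mg acetate, 0.01% Tween-20, 0.05% BSA with 10uM D-luciferin and 10uM ATP. Compounds titrated qHTS. Luminescence imaged on CCD.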
NPR1 antag – human Npr1 receptor antagonism; P16066; HEK293 hNpr1 GloSensor cGMP, ANP-stimulated luminescence; Potency, µM (highest dose often 46.3 µM), without a hit: at the top dose activity change, negative = inhibition, hits mostly inhibitors; 76,000 tested, 1.6% active; AID 1347048; calls by dose curve; also: % is scaled to controls: 0 for no effect and ±100 for the full control effect; nearly all actives have a fitted effect of over 60% in size
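HEK293 cells stably expressing human Npr1 and cGMP GloSensor pGS-40F, loaded 2 h with 2% GloSensor reagent, given compound 30 min at room temperature. Luminescence read before and 20 min after 0.1 nM hNppA.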
NIH3T3 tox – NIH 3T3 cell cytotoxicity. NIH 3T3 viability, CellTiter-Glo ATP luminescence, 48-72 h. Potency, µM (highest dose often 96.7 µM), inactives show at the highest dose activity change, negative = cytotoxicity, usual class: inhibitors. 94,000 tested, 4.3% active. AID 1345082; also: % is scaled to controls: 0 for no effect and ±100 for the full control effect; nearly all actives have a fitted effect of over 55% in size
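Mouse fibroblast NIH 3T3 cells, 400 per well, received compound via pintool and were incubated for 48 or 72 hr prior to CellTiter-Glo ATP luminescence measurement.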
HEK293 tox – kills HEK 293 cells. 94,000 tested, 6.6% active. HEK 293 viability, ATP luminescence (CellTiter-Glo), 48-72 h. AID 1345083. Potency, µM (highest dose often 115 µM), for inactives: at the top dose activity change, negative = cytotoxicity, most hits filed as inhibitors; also: % is scaled to controls: 0 for no effect and ±100 for the full control effect; nearly all actives have a fitted effect of over 60% in size
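HEK 293 cells at 250 cells/well were exposed to compounds by pintool transfer for 48 or 72 hr at 37 degree Celsius, 5% CO2. Viability was read as ATP-coupled luminescence with CellTiter-Glo after 10 min at room temperature.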
GPT2 inh – GPT2 alanine aminotransferase inhibition; Q8TD30; Recombinant GPT2, coupled pyruvate oxidase/HRP Amplex Red fluorescence; Potency, µM (series often up to 57.7 µM), inactives show top-dose activity change, negative = inhibition, hits mostly inhibitors; 100,000 tested, 0.25% active; AID 1671188; also: % is scaled to controls: 0 for no effect and ±100 for the full control effect; nearly all actives have a fitted effect of over 60% in size
Target sequence (Q8TD30 whole entry, looked up): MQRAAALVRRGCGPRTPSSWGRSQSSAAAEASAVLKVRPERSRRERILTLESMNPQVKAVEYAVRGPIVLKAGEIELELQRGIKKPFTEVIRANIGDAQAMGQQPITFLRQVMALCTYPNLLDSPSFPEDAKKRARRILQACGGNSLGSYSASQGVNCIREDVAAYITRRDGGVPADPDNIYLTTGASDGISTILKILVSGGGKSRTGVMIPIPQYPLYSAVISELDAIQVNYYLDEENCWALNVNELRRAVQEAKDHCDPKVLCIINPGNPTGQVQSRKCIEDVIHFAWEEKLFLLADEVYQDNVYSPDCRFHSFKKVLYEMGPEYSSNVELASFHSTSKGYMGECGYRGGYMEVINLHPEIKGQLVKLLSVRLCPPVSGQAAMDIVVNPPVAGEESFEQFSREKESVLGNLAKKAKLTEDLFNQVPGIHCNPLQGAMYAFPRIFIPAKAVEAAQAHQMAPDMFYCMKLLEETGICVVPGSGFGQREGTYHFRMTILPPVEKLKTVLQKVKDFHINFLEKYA
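GPT2 10ng/uL, a-KG 250uM, L-Ala 2mM, HEPES pH7.5 + 0.0001% Tween; 30 min RT. Then Amplex mix (PO/HRP/ThPP), 30 min RT dark, fluorescence. AOA 50uM used as positive control.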
Npr1 antag conf – confirmation of human Npr1 natriuretic peptide receptor antagonists; HEK293 hNpr1 cGMP GloSensor luminescence, ANP-stimulated; Potency, µM (titrated, usually from 57.6 µM), inactives show at the top dose activity change, negative = inhibition, usual class: inhibitors; shares compounds with NPR1 antag; 1,400 tested, 76% active; calls by dose curve; also: nearly all actives have a fitted effect of over 70% in size
Npr2 selectivity – antagonizes human Npr2, subtype selectivity check. HEK293 hNpr2 GloSensor cGMP luminescence, CNP-stimulated. 1,400 tested, 67% active. shares compounds with NPR1 antag. Potency, µM (series often up to 57.6 µM), for the others: at the top dose activity change, negative = inhibition, most hits filed as inhibitors; calls by dose curve; also: nearly all actives have a fitted effect of over 70% in size
FLuc inh counter – inhibits firefly luciferase, false Npr1 antagonist flag. shares compounds with NPR1 antag. purified FLuc enzyme, luminescence, Km substrate. Potency, µM (titrated, usually from 57.6 µM), inactives show top-dose activity change, negative = inhibition, hits mostly inhibitors. 1,400 tested, 0.7% active. AID 1347047; also: series mostly up to about 58 µM; 0% is about no effect
GloSensor cGMP – counter-screen for Npr1 antagonists: GloSensor control cell line | HEK293 GloSensor cGMP, SNP-stimulated, luminescence | 1,400 tested, 69% active | shares compounds with NPR1 antag | Potency, µM (highest dose often 57.6 µM), inactives show at the highest dose activity change, negative = inhibition, hits mostly inhibitors; calls by dose curve; also: % is scaled to controls: 0 for no effect and ±100 for the full control effect; nearly all actives have a fitted effect of over 70% in size
* hit, by the source's call; i = inactive; ? = inconclusive; . = no result shown; [ ] = another dose, or the depositor's remark. Only some compounds are listed: those with a hit (about 10% of all), similar ones and a draw of the others. Unless noted, calls follow the shape of the dose curve; as a rule, active = well fitted curve in the direction sought with a large enough effect; inconclusive = small, poorly fitted or top-dose-only effect, or another doubt; inactive = no such curve, though single readings can be large; an effect the other way counts as inactive or inconclusive. Potency is read from the fitted curve at half-maximal effect.

SMILES | FLuc inh | NPR1 antag | NIH3T3 tox | HEK293 tox | GPT2 inh | Npr1 antag conf | Npr2 selectivity | FLuc inh counter | GloSensor cGMP
F[C@@H]1CN(Cc2ccc(C(F)(F)F)cc2)C[C@@H]1OCc1nc2ccccc2[nH]1 | i | 28µM* | ? | 79µM* | ? | 40µM* | 40µM* | -2%[86.2 µM] | 40µM*
Cc1ccc(NC(=O)N2CCCCC2c2nc(CCOCC3CCCC3)no2)cc1C (stereo unspecified) | . | . | ? | ? | i | . | . | . | .
O=C(Nc1ccc(F)c(Cl)c1)c1cc2n(n1)CC(c1ccc3c(c1)OCO3)OC2 (stereo unspecified) | i | ? | ? | 45µM* | 0% | 27µM* | ? | -9% | ?
COc1ccc(CN2C=C(C(=O)OCc3nc(-c4cccc(OC)c4)no3)C(C)=NS2(=O)=O)cc1 | i | ? | ? | -20% | i | ? | -23% | -14% | ?
C=C1C[C@]23C[C@H]1CC[C@H]2C1=C[C@H]2OC(=O)[C@@](C)([C@H]1[C@@H]3C(=O)O)[C@H]2O | . | . | . | . | i | . | . | . | .
O=C(Nc1ccccc1)O[C@@H]1CO[C@H]2[C@@H]1OC[C@@H]2NC(=O)c1ccc2c(c1)OCO2 | i | 32µM* | ? | ? | i | ? | ? | -11%[86.2 µM] | ?
COc1cccc([S+](=O)([O-])N2CCC3(CC2)COc2ccccc2NC3=O)c1 | i | -19% | -16% | -22% | 2% | . | . | . | .
O=C(c1ccc(F)c(Cl)c1)N1CCC(n2cc(-c3nc(-c4ccccc4)no3)nn2)CC1 | i | 13µM* | ? | ? | 2% | 24µM* | 22µM* | -20% | 22µM*
O=C(C1CCN([S+](=O)([O-])c2cccc(C(F)(F)F)c2)CC1)N1CCCC(c2nc3ncccc3[nH]2)C1 (stereo unspecified) | . | . | ? | ? | 4% | . | . | . | .
O=C1COc2ccc(OCc3cncs3)nc2CN1CCOc1ccccc1 | i | 32µM* | ? | ? | -1%[88.5 µM] | 40µM* | 31µM* | -2%[86.2 µM] | ?
COc1ccc(-c2noc(CC3CCN(C(=O)c4ccccc4OC)CC3)n2)cc1 | i | 10µM* | ? | ? | i | 14µM* | 14µM* | 0% | 12µM*
COc1ccc(S(=O)(=O)N2CCc3c(C(=O)Nc4cccc(C)c4)cccc32)cc1 | i | ? | ? | 18µM* | 4% | ? | ? | -11% | ?
O=C(NCCCc1ccccc1)C1CCN(c2cc(C(F)(F)F)ncn2)CC1 | i | 11µM* | ? | ? | -12% | 22µM* | 19µM* | -1% | 11µM*
Cn1ccc2c(C(=O)NCc3cccnc3)nc(-c3cccc4cc[nH]c34)cc21 | i | ? | ? | ? | ? | ? | ? | -3%[86.2 µM] | -20%[86.2 µM]
COc1ccc(-c2cc(C[C@@H]3C[C@H](NCc4ccncc4)C3(C)C)no2)cc1 | i | 22µM* | ? | ? | 2%[88.5 µM] | 20µM* | 28µM* | -2%[86.2 µM] | 20µM*
COc1ccccc1CC(=O)N1CCN(C(=O)c2nnn3c2COC(c2ccc(Cl)cc2)C3)CC1 (stereo unspecified) | i | 10µM* | ? | ? | i | 12µM* | 15µM* | 1% | 11µM*
O=C(Nc1ccc2c(c1)OCCO2)N1CCC2(CC1)CC(Cc1ccccc1)CCO2 (stereo unspecified) | . | . | ? | ? | -1% | . | . | . | .
COC(=O)[C@@H]1Cc2c([nH]c3ccccc23)[C@H]2C[C@@H](NCCCn3ccnc3)C[C@@H](c3ccccc3F)N21 | i | -25% | 7.1µM* | ? | i | -24% | -29% | -11% | -7%
Cc1ccc2[nH]c(=O)c(CCC(=O)NC3CCN(Cc4ccccc4)CC3)cc2c1 | i | 10% | -7% | -27% | i | . | . | . | .
Cc1ccc(C(=O)N2CCC(Cc3nc(-c4ccccc4)no3)CC2)c(C)c1 | i | 6.3µM* | ? | 50µM* | i | 3.9µM* | 5.4µM* | 1% | 3.9µM*
COC(=O)c1cccc(C(=O)N2CCC(Cc3nc(-c4ccc(OC)cc4)no3)CC2)c1 | i | 6.3µM* | ? | 56µM* | i | 6.9µM* | 8.6µM* | -7% | 5.4µM*
COc1cccc(-c2c(C(=O)NCc3cccc(Cl)c3)nc3sccn23)c1 | . | . | ? | ? | i | . | . | . | .
Cn1ccc2c(C(=O)NCc3cccnc3)nc(-c3ccccc3)cc21 | i | ? | ? | ? | -5%[88.5 µM] | . | . | . | .
COc1ccc(C2Cn3nnc(C(=O)N4CCN(C(=O)Cc5ccc(Cl)cc5)CC4)c3CO2)cc1 (stereo unspecified) | i | ? | -19% | -20% | i | 19µM* | ? | 2% | 22µM*
CN1C(=O)c2cccn2CC1C(=O)Nc1ccc(F)cc1 (stereo unspecified) | . | . | -8% | 3% | i | . | . | . | .
CCc1ccc(C(=O)N2CCC(Cc3nc(-c4cccc(OC)c4)no3)CC2)cc1 | i | 4µM* | 40µM* | 22µM* | i | 9.7µM* | 14µM* | 2% | 12µM*
COc1cc(F)cc(-c2cccc(CCOc3cnc4c(ccn4CC(=O)O)c3)c2)c1 | i | 0%[70.6 µM] | ? | ? | -9%[88.5 µM] | . | . | . | .
CN1CCC(C(=O)N2Cc3ccccc3CC3(CCCCN3CC3CCNCC3)C2)CC1 (stereo unspecified) | . | . | -11% | -11% | i | . | . | . | .
